Tb PYK inh: qHTS of Trypanosoma Brucei Inhibitors; pyruvate kinase (Trypanosoma brucei), Q57TT1; TbPYK enzyme, Kinase-Glo Plus ATP luminescence, 45 min; Potency, µM (series often up to 76.8 µM), hits mostly inhibitors; 410,000 tested, 0.12% active; AID 624173, 2012; note: nearly all actives have a fitted effect of over 50% in size
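ADP (130 uM final) triggers the TbPYK reaction after compound addition; incubation is 45 min at room temperature. Kinase-Glo Plus is then added and luminescence imaged. Normalized data are fitted to concentration-effect curves.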
AMA1-RON2 inh: qHTS for Inhibitors of AMA1-RON; Towards Development of Antimalarial Drug Lead: Primary Screen; AlphaScreen AMA1-biotinylated RON2 peptide binding; AID 720542, 2013; Plasmodium falciparum AMA1 (3D7) - RON2 peptide interaction; 360,000 tested, 0.2% active; Potency, µM (top dose mostly 58.2 µM), usual class: inhibitors; note: nearly all actives have a fitted effect of over 45% in size
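AMA1 (3D7) with his tag at 25 nM final met compounds first, then biotinylated RON2 peptide at 25 nM; detection used donor plus acceptor beads, 10 µg/mL apiece, read by AlphaScreen after 30 min at room temperature.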
Giardia FBPA inh-1: qHTS Assay for Inhibitors of Fructose-1,6-bisphosphate Aldolase from Giardia Lamblia; A8B2U2; purified Giardia FBPA; Potency, µM (series often up to 59.6 µM), hits mostly inhibitors; 290,000 tested, 0.71% active; AID 2451, 2010; note: nearly all actives have a fitted effect of over 55% in size
Target sequence (A8B2U2 whole entry, looked up): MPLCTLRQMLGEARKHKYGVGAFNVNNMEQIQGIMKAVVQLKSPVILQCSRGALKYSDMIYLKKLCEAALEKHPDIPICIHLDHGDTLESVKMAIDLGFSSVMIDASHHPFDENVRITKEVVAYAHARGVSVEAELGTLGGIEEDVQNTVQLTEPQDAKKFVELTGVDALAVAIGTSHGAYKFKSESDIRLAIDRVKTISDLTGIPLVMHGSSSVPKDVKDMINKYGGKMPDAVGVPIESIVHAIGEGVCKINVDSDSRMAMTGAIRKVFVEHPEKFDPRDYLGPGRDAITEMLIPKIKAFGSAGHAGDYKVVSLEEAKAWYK
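Giardia FBPA (40 nM reagent) was preincubated 10 min at RT with compound (up to 57.5 uM final), then substrate plus GAPDH/TPI/NAD/arsenate coupling system with diaphorase/resazurin was added; resorufin fluorescence (525/598 nm) was read after 20 min.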
NS1 inh: qHTS Assay for Inhibitors of Influenza NS1 Protein Function. 270,000 tested, 0.4% active. Potency, µM (series often up to 46.1 µM). AID 2326, 2010; calls by dose curve; note: actives are rising curves; nearly all actives have a fitted effect of over 50% in size
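Growth recovery, yeast-based: influenza A NS1 expressed in S. cerevisiae causes slow growth, and suppressors are detected by OD600. The parent strain without NS1 is used as positive control.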
LmPK inh: qHTS Assay for Inhibitors of Leishmania Mexicana Pyruvate Kinase (LmPK) | Q27686 | purified LmPK, Kinase-Glo ATP luminescence, 1 h | Potency, µM (series often up to 57.5 µM), usual class: inhibitors | 290,000 tested, 0.37% active | AID 1721, 2009
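qHTS format; LmPK 0.1 nM; substrates PEP 0.5 mM and ADP 0.1 mM. One-hour room-temperature incubation, then coupled luciferase luminescence; 0.5 nM enzyme wells mark activation.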
Giardia growth: qHTS Assay for Inhibitors of Fructose-1,6-bisphosphate Aldolase from Giardia Lamblia: Giardia lamblia growth inhibition. Potency, µM (top dose mostly 57.5 µM), hits mostly inhibitors. shares compounds with Giardia FBPA inh-1. 1,500 tested, 5% active. Giardia lamblia trophozoite growth inhibition;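 note: trophozoites exposed to compound for 48 h at 37 °C; nearly all actives have a fitted effect of over 70% in size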
Mammalian tox: qHTS Assay for Inhibitors of Fructose-1,6-bisphosphate Aldolase from Giardia Lamblia: Mammalian cellular toxicity | shares compounds with Giardia FBPA inh-1 | mammalian cell viability counter-screen, qHTS | Potency, µM (titrated, usually from 57.5 µM), actives largely listed as inhibitors | 1,500 tested, 4% active;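 note: Chinese hamster ovary cells used as mammalian cytotoxicity surrogate; viability measured as cellular ATP by luminescence; compound exposure lasted 48 h before reading; nearly all actives have a fitted effect of over 60% in size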
Giardia FBPA inh-2: qHTS Assay for Inhibitors of Fructose-1,6-bisphosphate Aldolase from Giardia Lamblia: Primary screen confirmation. 1,500 tested, 5% active. Potency, µM (highest dose often 57.5 µM), usual class: inhibitors. purified Giardia aldolase enzyme activity, qHTS. shares compounds with Giardia FBPA inh-1; note: nearly all actives have a fitted effect of over 45% in size
Rabbit aldolase: qHTS Assay for Inhibitors of Fructose-1,6-bisphosphate Aldolase from Giardia Lamblia: Rabbit FBPA Selectivity; 1,500 tested, 4% active; Rabbit muscle FBPA enzyme inhibition, selectivity counter-screen; shares compounds with Giardia FBPA inh-1; Potency, µM (series often up to 57.5 µM), usual class: inhibitors; note: nearly all actives have a fitted effect of over 60% in size
GAPDH coupling: qHTS Assay for Inhibitors of Fructose-1,6-bisphosphate Aldolase from Giardia Lamblia: Coupling assay counterscreen confirmation. Potency, µM (series often up to 57.5 µM), actives largely listed as inhibitors. shares compounds with Giardia FBPA inh-1. 1,500 tested, 6% active. AID 2795, 2010. GAPDH coupling enzyme counterscreen, biochemical, qHTS; note: nearly all actives have a fitted effect of over 55% in size
Hits are given with their value; . = inactive; ? = inconclusive; / = no result shown; [ ] = another dose, or the depositor's remark. Rows were chosen to be rich in hits. Some 1.2% of all compounds tested hit in one or more screens of this group. Unless noted, calls come from the whole dose curve; as a rule, active = well fitted curve in the direction sought with a large enough effect; inconclusive = small, poorly fitted or top-dose-only effect, or another doubt; inactive = no such curve, though single readings can be large; an effect the other way counts as inactive or inconclusive.

SMILES	Tb PYK inh	AMA1-RON2 inh	Giardia FBPA inh-1	NS1 inh	LmPK inh	Giardia growth	Mammalian tox	Giardia FBPA inh-2	Rabbit aldolase	GAPDH coupling
Cc1cc(Cc2cc(Cc3cc(C)cc(C(C)(C)C)c3O)c(C)cc2C)c(O)c(C(C)(C)C)c1	/	/	/	.	/	/	/	/	/	/
C[C@@H]1[C@H](O)[C@@H](C)/C=C/C=C/C=C/C=C/C=C/C=C/C=C/[C@H](O[C@@H]2O[C@H](C)[C@@H](O)[C@H](N)[C@@H]2O)C[C@@H]2O[C@](O)(C[C@@H](O)C[C@@H](O)[C@H](O)CC[C@@H](O)C[C@@H](O)CC(=O)O[C@H]1C)C[C@H](O)[C@H]2C(=O)O	.	/	/	/	/	/	/	/	/	/
Cc1ccc(C2/C(=C(/O)c3ccc(Br)cc3)C(=O)C(=O)N2Cc2ccco2)o1 (stereo unspecified)	.	.	20µM	.	.	?	.	.	.	.
CN1CCN(C(=S)NC(=O)c2cccc([N+](=O)[O-])c2)CC1	.	.	1.8µM	.	.	.	.	.	.	.
CN(C)CC1CCn2c(c(C3=C(c4cn(C)c5ccccc45)C(=O)NC3=O)c3ccccc32)C1 (stereo unspecified)	/	/	.	/	/	/	/	/	/	/
O=C1CC(/C=C/c2ccccc2)(C(=O)NC2CCCC2)N1c1ccc(S(=O)(=O)N2CCCC2)cc1 (stereo unspecified)	.	.	.	.	.	/	/	/	/	/
Cc1cc(Cl)c(OCCOCCN2CCN(C)CC2)c(Br)c1	.	?	22µM	.	.	.[10.4 µM]	.	.	.	.
CC(C)n1c(=S)[nH]c2c1c(=O)[nH]c(=O)n2C	?	.	16µM	.	.	.[10.4 µM]	.	.	.	.
Cc1cccc(C)c1NC(=O)COC(=O)c1c2c(nc3ccccc13)/C(=C\c1ccc3c(c1)OCO3)CCC2	.	.	.	.	.	/	/	/	/	/
NC(=O)CN(C/C=C/c1ccccc1)C/C=C/c1ccccc1	.	.	28.2µM	.	.	.	.	.	.	.
Cc1cc(N/N=C(/CCC(=O)O)C(=O)O)nc2ccccc12	.	.	16µM	.	.	.[10.4 µM]	.	.	.	?
COc1ccc(/C(N)=N/OC(=O)c2cccs2)cc1OC	.	.	.	.	.	/	/	/	/	/
O=C1CC(=O)N(c2ccc(Cl)cc2)C(=O)N1	.	.	.	.	.	/	/	/	/	/
Cc1ccc(C(=S)N2CCN(Cc3ccccc3)CC2)cc1	?	?	16µM	.	.	?	.	.	.	.
CCn1cc(Cl)c(C(=O)Nc2nccs2)n1	.	.	4µM	.	.	.[10.4 µM]	.	.	.	.
CCOC(=O)N1CCN(S(=O)(=O)c2ccc(C(=O)N(CCN(CC)CC)c3nc4c(C)cccc4s3)cc2)CC1	.	.	?	.	.	/	/	/	/	/
COc1ccccc1/C=N/NC(=O)c1nnn(-c2nonc2N)c1-c1ccccc1	.	.	/	/	/	/	/	/	/	/
COC(=O)C1(C(=O)OC)Cc2conc2[C@H]1c1ccccc1	/	/	.	/	/	/	/	/	/	/
O=c1c2ccccc2n2c(=S)[nH]nc2n1-c1ccccc1	?	.	7.08µM	.	.	.	.	.	.	.

Assay outcomes (PubChem)
